These results are taken from PubChem BioAssay (Tox21).

Where “and” joins values, the source holds several entries; their conditions need not be identical. Equal entries are not always repeated. Results filed as inconclusive are left out. Values without a mark were called inactive. Calls of active or inactive are those of the source. Calls follow the shape of the dose curve; as a rule, active = well fitted curve in the direction sought with a large enough effect in the repeat runs; inconclusive = weak or mixed curves; inactive = no such curve, though single readings can be large; an effect the other way counts as inactive or inconclusive.

The nature of test [1]: qHTS RealTime-Glo MT Cell Viability Assay in HepG2 cells - 8 hour (AID 1224873). Also: nearly all actives have a fitted effect of over 55% in size. In outline:
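HepG2 cells mixed with RealTime-Glo MT reagents (NanoLuc plus cell-permeant prosubstrate) were seeded at 600 cells/well, incubated 5 h at 37 C/5% CO2, then pinned with compounds in DMSO; nonlytic luminescence tracked viability during 40 h treatment.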
Background: qHTS replaces the single test concentration by a dilution series.

A short description of test [2]: qHTS RealTime-Glo MT Cell Viability Assay in HEK293 cells - 40 hour (AID 1224874). Also: nearly all actives have a fitted effect of over 50% in size. Also: potency is read from the fitted curve at half-maximal effect. The conditions noted are these: RealTime-Glo luminescence; max response: active compounds read low. In outline: (§1)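 HEK293 cells mixed with RealTime-Glo reagents (NanoLuc plus cell-permeant prosubstrate) at 600 cells/well, preincubated 5 h at 37 C/5% CO2, then given 23 nL compound in DMSO. Nonlytic luminescence from viable cells was read at 0, 8, 16, 24, 32 and 40 h.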

Test [3] can be described thus: A CellTox Green Cytotoxicity Assay to monitor cytotoxicity in HEK293 cells - 24 hour (AID 1224875). Also: series mostly up to about 77 µM; nearly all actives have a fitted effect of over 45% in size. In outline:
(§2)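 HEK293 cells premixed with CellTox Green dye were seeded at 600 cells/well and left 5 h at 37 C/5% CO2 before pin transfer of 23 nL compound in DMSO. Fluorescence from dye bound to dead-cell DNA was read during 40 h treatment.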

Test [4] is described as follows: qHTS RealTime-Glo MT Cell Viability Assay in HepG2 cells - 32 hour (AID 1224877). Also: nearly all actives have a fitted effect of over 55% in size. In outline: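 Compound treatment began 5 h after plating HepG2 cells (600/well) with NanoLuc luciferase and prosubstrate. Plates stayed at 37 C for 40 h; luminescence was captured at six time points, 0 h through 40 h.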
Test [5] in a line: A CellTox Green Cytotoxicity Assay to monitor cytotoxicity in HepG2 cells - 24 hour (AID 1224878). Also: nearly all actives have a fitted effect of over 45% in size. The method in brief: (§3)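 HepG2 cells were seeded together with the CellTox Green dye at 600 cells/well, left 5 h at 37 C/5% CO2, then given compounds in DMSO. Fluorescence from dye bound to dead-cell DNA was read repeatedly over 40 h of treatment at 37 C.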
Test [6] in a line: A CellTox Green Cytotoxicity Assay to monitor cytotoxicity in HepG2 cells - 40 hour (AID 1224879). Also: nearly all actives have a fitted effect of over 40% in size. Also: potency is read from the fitted curve at half-maximal effect. The method in brief:
as §3

Test [7] is described as follows: qHTS RealTime-Glo MT Cell Viability Assay in HEK293 cells - 0 hour (AID 1224880). Also: top concentration of the series differs between compounds; nearly all actives have a fitted effect of over 45% in size. The method in brief: as §1
Test [8] can be described thus: A CellTox Green Cytotoxicity Assay to monitor cytotoxicity in HEK293 cells - 32 hour (AID 1224881). Also: nearly all actives have a fitted effect of over 40% in size. The method in brief: as §2
Test [9] is described as follows: A CellTox Green Cytotoxicity Assay to monitor cytotoxicity in HepG2 cells - 16 hour (AID 1224876). Also: nearly all actives have a fitted effect of over 45% in size. The method in brief:
as §3
% is scaled to controls: 0 for no effect and ±100 for the full control effect.

Take `COCCOc1cc2cc(C(=O)NC3CCN(C(C)C)CC3)n(CC(=O)Nc3ccc(Cl)cn3)c2cn1`: the Potency result in test [1], in test [3], in test [4], in [5], in test [6] and in test [7] was “inactive” in each case. In addition, the Potency entry in [8] was “inactive”. For the same compound, the max response in test [2] was -25.3%.

Take `Oc1c(I)cc(Cl)c2cccnc12`: the Potency result in test [1], in test [3], in test [9], in test [4], in test [5] and in test [7] was “inactive” throughout. For the same compound, the Potency was 24.5 µM (active) in test [2]; 34.6 µM (active) and 5.35 µM (active) in test [6].

For `NC(=S)NC(N)=S`, the Potency entry in test [1], in [3], in [9], in test [4], in test [5] and in test [6] was “inactive” throughout. Moreover, the Potency entry in test [7] and in test [8] was “inactive” throughout. In addition, in test [2], the max response is -1.4%.

In the case of `C#C[C@]1(O)CC[C@H]2[C@@H]3[C@H](C)CC4=C(CCC(=O)C4)[C@H]3CC[C@@]21C`, the Potency entry in [1], in test [3], in test [9], in [4], in [5] and in test [6] was “inactive” throughout. In addition, the Potency result in test [7] and in test [8] was “inactive” each time. In test [2], the max response is -25.5%.

Take `CCCCCCCC`: the Potency entry in test [1], in test [3], in test [9], in [4], in [5] and in test [6] was “inactive” throughout. For the same compound, the Potency result in [7] and in test [8] was “inactive” in each case. Further, the max response in test [2] was -2.45%.

As to `CCO[Si](OCC)(OCC)OCC`, the Potency result in [1], in test [3], in [9], in [4], in test [5] and in test [6] was “inactive” throughout. Moreover, the Potency entry in test [7] and in test [8] was “inactive” throughout. Also, the max response in [2] was 3.28%.

`CCC(C)(CCC(C)C)C(=O)[O][Sn]([CH3])([CH3])[O]C(=O)C(C)(CC)CCC(C)C` (configuration not stated): the Potency result in test [1], in test [3], in test [9], in [4], in test [5] and in test [6] was “inactive” throughout. Further, the Potency result in test [7] and in [8] was “inactive” in each case. Besides, in [2], the max response is 0.738%.

For `CCC(C)[O-].CCC(C)[O-].CCOC(=O)/C=C(/C)[O-].[Al+3]`, the Potency result in test [1], in test [3], in [9], in test [4], in test [5] and in [6] was “inactive” in each case. Further, in test [7], the Potency result was “inactive”. In [2], the max response was 0.788%.

On to `C#C[C@]1(OC(C)=O)CC[C@H]2[C@@H]3CCC4=C[C@@H](OC(C)=O)CC[C@@H]4[C@H]3CC[C@@]21C`, for which the Potency result in test [1], in test [3], in [4], in test [5], in [6] and in [7] was “inactive” in each case. Besides, the Potency in test [2] is 21.3 µM (active).

`COC(=O)Nc1nc2ccc(C(=O)c3ccccc3)cc2[nH]1`: the Potency result in [1], in test [3], in test [9], in test [4], in [5] and in test [7] was “inactive” in each case. For the same compound, the Potency in test [2] is 0.477 µM (active); in [6], 268 nM (active).

Turning to `O=C(O)c1cccc(C(F)(F)F)c1`, the Potency entry in test [1], in test [3], in test [9], in test [4], in [5] and in test [6] was “inactive” in each case. Besides, the Potency result in [7] and in test [8] was “inactive” throughout. The max response in [2] was -0.78%.

As for `C[C@@H](O)[C@H](N)C(=O)O`, the viability change, negative = cytotoxic in test [1] was 1.46% [at 15.8 µM]. In test [2], the max response is -1.76%. In test [3], the activity change is -4.79% [at 15.8 µM, active compounds read high]. Besides, the values for the cytotoxicity increase in [9], in test [6] and in [8] were 6.33% [at 15.8 µM], 7.81% [at 15.8 µM] and -5.17% [at 15.8 µM], respectively. Further, the activity change, negative = cytotoxic in test [4] was -3.46% [at 15.8 µM]. Besides, in test [5], the cytotoxicity is 5.91% [at 15.8 µM]. The activity change, negative = cytotoxicity in test [7] was -2.75% [at 15.8 µM].

Take `Nc1ccc(C(=O)O)c(O)c1`: the Potency entry in test [1], in [3], in test [9], in [4], in test [7] and in [8] was “inactive” throughout. For the same compound, the max response in test [2] was -4.05%.

As to `OC[C@@H](O)[C@@H](O)CO`, the Potency entry in [1], in test [3], in test [9], in test [4], in test [5] and in test [6] was “inactive” in each case. Moreover, the Potency entry in [7] and in test [8] was “inactive” throughout. Moreover, in [2], the max response was 7.59%.

For `CCCCCC(C)OC(=O)COc1ccc(Cl)c2cccnc12` (configuration not stated), the Potency result in test [1], in [3], in test [9], in test [4] and in test [7] was “inactive” in each case. Moreover, in [2], the max response is -19.2%.

Consider `C=CC(=O)OCCOC(=O)C=C`, for which the Potency result in test [1], in [3], in test [9], in [4], in [5] and in [6] was “inactive” throughout. In addition, the Potency entry in [7] was “inactive”. Further, the Potency in [2] was 49 µM (active).

Consider `CC(C)=CCC1=C(O)c2ccccc2C(=O)C1=O`, for which the Potency result in test [1], in test [3], in test [9], in test [4], in test [5] and in test [6] was “inactive” in each case. In addition, the Potency result in test [7] and in [8] was “inactive” throughout. In addition, the Potency in test [2] was 24.4 µM (active).

As to `Cc1cc(-c2ccc(N=Nc3cc(S(=O)(=O)O)c4ccccc4c3N)c(C)c2)ccc1N=Nc1cc(S(=O)(=O)O)c2ccccc2c1N`, the Potency entry in [1], in [9], in [4], in [5], in [6] and in test [7] was “inactive” throughout. Further, the Potency in test [2] is 2.2 µM (active).

On to `O=C(O)[C@H](O)[C@@H](O)[C@H](O[C@@H]1O[C@H](CO)[C@H](O)[C@H](O)[C@H]1O)[C@H](O)CO`, for which the Potency result in test [1], in [3], in test [9], in test [4], in test [5] and in [6] was “inactive” each time. Moreover, the Potency result in test [7] and in test [8] was “inactive” each time. In addition, the max response in [2] is 11.3%.

Turning to `CCCCOC(=O)CC`, the Potency result in test [1], in test [3], in test [4] and in [7] was “inactive” each time. The max response in test [2] was 2.07%.
